{"source": "ChEMBL document CHEMBL3988442", "about": "“University of Dundee, Small-Polar-MMV Screening Library” (2021)", "note": "Hit rate of the full screen: of about 48,000 compounds, about 13,000 (27%) showed an effect of 50% or more. The list shows a part of the results."}
{"test_system": "Wolbachia pipientis", "assay": "Anti-Wolbachia Cell-Based Screen", "format": "functional", "parameters": "scale not given: in the data most compounds retested in dose-response had high values", "settings": "5 µM", "units": {"Percent Effect": "%"}}
{"smiles": "CC(C)CN1C(=O)C2(CCCC2)NC12CCSCC2", "Percent Effect": -2.921}
{"smiles": "CC(CO)NC(=O)Nc1ccc(Cl)cc1OCC(F)(F)F", "note": "(stereo not drawn)", "Percent Effect": -4.812}
{"smiles": "CC(=O)N1CCCc2ccc(S(=O)(=O)N3CCCCC3C)cc21", "note": "(stereo not drawn)", "Percent Effect": -24.19}
{"smiles": "Cc1cc(C2CCCN(Cc3ncc(C(C)C)o3)C2)n[nH]1", "note": "(stereo not drawn)", "Percent Effect": 8.603}
{"smiles": "CCOc1ccc(CNC(C)c2ccc3[nH]c(=O)[nH]c3c2)cc1", "note": "(stereo not drawn)", "Percent Effect": 115.8}
{"smiles": "O=C(c1cnc(COc2ccccc2)nc1O)N1CCOCC1", "Percent Effect": 1.405}
{"smiles": "COc1ccc(S(=O)(=O)N2C[C@@H]3CN(C)CCO[C@@H]3C2)cc1", "Percent Effect": 104.2}
{"smiles": "Cc1ccc2c(n1)N(CC1CC1)CCN(Cc1cnn(C)c1)C2", "Percent Effect": 122.1}
{"smiles": "O=C1COc2ccc(S(=O)(=O)NCC3CCCO3)c3c2N1CCC3", "note": "(stereo not drawn)", "Percent Effect": -4.147}
{"smiles": "O=C(Cc1cnn(-c2ccccc2)n1)NC1CCOCC1", "Percent Effect": 19.75}
{"smiles": "CC1CCCN(S(=O)(=O)N2CCOC3(CCCC3)C2)C1", "note": "(stereo not drawn)", "Percent Effect": 2.449}
{"smiles": "CNC(=O)C(C)(C)N1CCC[C@H]1C(=O)NCCN1CCCC1.Cl.Cl", "Percent Effect": 7.406}
{"smiles": "COC(=O)CCC(=O)N1CCc2nc(C(=O)N3CCCCC3)sc2CC1", "Percent Effect": -23.17}
{"smiles": "Cc1cc(C)c2c(c1)C(NC(=O)CSCC(N)=O)CCO2", "note": "(stereo not drawn)", "Percent Effect": -11.46}
{"smiles": "Cc1nc(N(C)C)nc(NCCc2ccccn2)c1C", "Percent Effect": 85.61}
{"smiles": "CN1CCCC1CNC(=O)CCCOCc1ccccc1", "note": "(stereo not drawn)", "Percent Effect": -8.407}
{"smiles": "Cc1nc(C)n(CC2CCCN(CC3CCCCC3)C2)n1", "note": "(stereo not drawn)", "Percent Effect": 104.8}
{"smiles": "CN(c1cccnc1N1CCCC1)S(=O)(=O)c1cccnc1", "Percent Effect": -4.578}
{"smiles": "Cc1nnc(NC(=O)CN2CCCC2c2noc(C3CC3)n2)s1", "note": "(stereo not drawn)", "Percent Effect": -18.02}
{"smiles": "O=C(c1cc(Cl)ccc1F)N1CCCC1Cn1cccn1", "note": "(stereo not drawn)", "Percent Effect": 101.1}
{"smiles": "CN(C)c1ccc(CNC(=O)NCCc2cccs2)cn1", "Percent Effect": 93.45}
{"smiles": "CC1(C(=O)NCCN2CCCCC2)CCCN1C(=O)c1ccccc1", "note": "(stereo not drawn)", "Percent Effect": 0.8057}
{"smiles": "Cc1cc(N2CCN(C3CCSCC3)CC2)n2nc(C)c(C)c2n1", "Percent Effect": -17.53}
{"smiles": "OCc1cc2ccccc2nc1NCC1CC1", "Percent Effect": 2.516}
{"smiles": "CCn1cc(CN2CCCC3(CCC(=O)N(CCC(C)C)C3)C2)cn1", "note": "(stereo not drawn)", "Percent Effect": -5.478}
{"smiles": "COc1ccc(NC(=O)C(c2ccc(OC)cc2)N2CCOCC2)cc1", "note": "(stereo not drawn)", "Percent Effect": 109.2}
{"smiles": "COC(=O)CC(NC(=O)c1cccc(CS(C)(=O)=O)c1)c1cccs1", "note": "(stereo not drawn)", "Percent Effect": 18.46}
{"smiles": "CNC(=O)COc1ccccc1CNCc1c(C)noc1C", "Percent Effect": -55.32}
{"smiles": "NC(=O)N1CC[C@H](O)[C@@H]1Cc1ccccc1", "Percent Effect": 106.8}
{"smiles": "Cn1ccnc1CN1CCCN(C(=O)c2ccc3[nH]nnc3c2)CC1", "Percent Effect": 102.4}
{"smiles": "CN(C)[C@H]1C[C@@H](Cc2cc(CO)on2)C1(C)C", "Percent Effect": 2.334}
{"smiles": "N#Cc1cn(C2CC2)c(=O)n(Cc2cc(-c3cccs3)on2)c1=O", "Percent Effect": 15.09}
{"smiles": "COc1ncccc1C(=O)N1CCCC(c2cc(C)[nH]n2)C1", "note": "(stereo not drawn)", "Percent Effect": -2.172}
{"smiles": "O=C(NCCNC(=O)N1CCC(c2ccccc2)C1)C1CC1", "note": "(stereo not drawn)", "Percent Effect": -9.135}
{"smiles": "COC(=O)c1ccccc1NS(=O)(=O)c1c(C)nn(C)c1C", "Percent Effect": 21.66}
{"smiles": "COc1ccc(OC)c(CCNC(=O)CCC2CCCO2)c1", "note": "(stereo not drawn)", "Percent Effect": 18.05}
{"smiles": "CN1Cc2c(C(=O)N3CCOCC3)ncn2-c2ccccc2S1(=O)=O", "Percent Effect": -2.827}
{"smiles": "Cc1ccc(CN2CCCC2(C(N)=O)c2cnccn2)c(C)c1", "note": "(stereo not drawn)", "Percent Effect": 148.6}
{"smiles": "Cc1nc(C2CCCN2C(=O)COCc2ccccc2)no1", "note": "(stereo not drawn)", "Percent Effect": 102.7}
{"smiles": "Cc1occc1C(=O)NCC(=O)N1CCCC(c2ccccc2)CC1", "note": "(stereo not drawn)", "Percent Effect": 4.823}
{"smiles": "CCOc1cncc(N(C)CC(=O)NC)n1", "Percent Effect": 3.632}
{"smiles": "CNC(=O)NC(=O)CN1CCN(CC(F)(F)F)CC1(C)C", "Percent Effect": -1.445}
{"smiles": "CN(Cc1nccn1C)c1ccc(-c2nccn2C)nn1", "Percent Effect": -5.677}
{"smiles": "Cc1c(CN2CCCC(C(=O)CCc3ccccc3)C2)cc(C#N)n1C", "note": "(stereo not drawn)", "Percent Effect": 16.56}
{"smiles": "Cc1ccc(OCC(=O)NC2CCN(S(C)(=O)=O)CC2)cc1", "Percent Effect": 137.9}
{"smiles": "COCC1CCN(S(=O)(=O)N2C[C@@H](C)[C@](O)(C3CC3)C2)CC1", "Percent Effect": -6.27}
{"smiles": "CCCS(=O)(=O)N1CCC2(CC1)CC(=O)N(CCCc1ccccc1)C2", "Percent Effect": 8.339}
{"smiles": "Cc1cc(C)n(CC2CCCN2C(=O)Cc2cn3ccccc3n2)n1", "note": "(stereo not drawn)", "Percent Effect": 13.26}
{"smiles": "COc1ccc(CC2CCCN2CCCC#N)cc1", "note": "(stereo not drawn)", "Percent Effect": 3.146}
{"smiles": "O=C1Nc2ccccc2CC12CCCN2Cc1ccc(C(F)(F)F)cc1", "note": "(stereo not drawn)", "Percent Effect": 105.2}
{"smiles": "COCc1ccccc1C(=O)NCC(O)c1ccc(Cl)s1", "note": "(stereo not drawn)", "Percent Effect": 11.9}
{"smiles": "CC(C)c1nc(O)c2nnn(C[C@H]3CCCN(Cc4cccs4)C3)c2n1", "Percent Effect": 127.4}
{"smiles": "NC(=O)N1CCCN(C2CCCCc3ccccc32)CC1", "note": "(stereo not drawn)", "Percent Effect": -4.011}
